Assay results published in ChEMBL document CHEMBL1157539, “Thousands of chemical starting points for antimalarial lead identification” (Nature, 2010).

Experiments:
Assay type in all cases: functional
Plasmodium falciparum [1] = experiment: GSK_TCMDC: Inhibition of Plasmodium falciparum 3D7 in whole red blood cells, using parasite LDH activity as an index of growth. Test compounds present at 2uM
Plasmodium falciparum [2] = experiment: GSK_TCMDC: Inhibition of Plasmodium falciparum Dd2 in whole red blood cells, using parasite LDH activity as an index of growth. Test compounds present at 2uM
HepG2 = experiment: GSK_TCMDC: Percent inhibition of human HepG2 cell line. Test compounds present at 10uM.

| SMILES | Inhibition (Plasmodium falciparum [1]) [%] | Inhibition (Plasmodium falciparum [2]) [%] | Inhibition (HepG2) [%] |
| --- | --- | --- | --- |
| Cc1ccc(NC(=O)NC2CCN(CCCCCNC(=O)/C=C/c3ccc(Cl)c(Cl)c3)CC2)cc1C | 100 | 25 | 36 |
| COc1cc2c(c(Cl)c1OC)CCN(Cc1ccccc1)CC2c1ccc(C(N)=O)cc1 (stereo not drawn) | 97 | 60 | 7 |
| CC(C)CNCc1ccc(-c2cccc(-c3nc4ccccc4[nH]3)c2)cc1.O=C(O)C(F)(F)F | 99 | 98 | 53 |
| CCCn1c(Sc2ccc(C#N)c([N+](=O)[O-])c2)nnc1-c1ccc(N(C)C)cc1 | 97 | 98 | 18 |
| COC(=O)Nc1nc2cc3c(cc2s1)OCCO3 | 99 | 0 | 0 |
| O=C(Nc1ccc(-c2nc3ccccc3[nH]2)cc1)C1CCN(Cc2cccc(F)c2F)CC1 | 97 | 51 | 23 |
| Br.CCCCCCn1c2c(c(=N)c3c1CCC3)CCCC2 | 99 | 76 | 31 |
| COC(=O)Nc1cc(C(F)(F)F)ccc1N1CCC(CNS(=O)(=O)c2ccc(OC)cc2)CC1 | 99 | 95 | 13 |
| COc1ccc(CCN(C)CCc2ccc(NC(=O)c3cccc4c(=O)c5ccccc5sc34)cc2)cc1 | 95 | 33 | 24 |
| CN1CCC(OC(=O)c2cc3cc(-c4ccccc4)ccc3n2S(=O)(=O)c2ccccc2)CC1.Cl | 88 | 10 | 31 |
| Cc1cc(-c2cccc3c(C(=O)N4CCc5cc6nccc(N7CCN8CCC[C@H]8C7)c6cc54)cccc23)cc(C)n1.Cl | 97 | 76 | 13 |
| Cc1[nH]c(C)c(-c2cc3ccccc3o2)c(=O)c1Cl | 92 | 13 | 1 |
| CCCNCc1ccc(-c2ccc(CN(CCOC)C(=O)COc3ccccc3Cl)cc2)nc1.O=C(O)C(F)(F)F | 96 | 29 | 0 |
| CN1CCN(CCc2ccc(N/C=C3\C(=O)Nc4ccc5ncccc5c43)cc2)CC1.Cl | 100 | 98 | 51 |
| COc1cccc(-c2cc(C(=O)NC3CCC(N4CCC(c5ccccc5C)CC4)CC3)[nH]n2)c1 (stereo not drawn) | 99 | 58 | 60 |
| COc1ccc2nccc([C@@H](O)CN3CCC(NCC4COc5ccccc5O4)CC3)c2c1.O=C(O)C(=O)O (stereo partly drawn) | 98 | 94 | 17 |

| SMILES | Inhibition (Plasmodium falciparum [1]) [%] | Inhibition (Plasmodium falciparum [2]) [%] | Inhibition (HepG2) [%] |
| --- | --- | --- | --- |
| CCN(CCCN1CCCCC1)c1cc(C)nc(Nc2ccc(C(C)C)cc2)n1.O=C(O)C(F)(F)F | 100 | 51 | 34 |
| NC1=NC(c2ccccc2)(c2ccccc2)C(=O)N1Cc1ccc(-c2ccncc2)cc1.O=CO | 96 | 74 | 20 |
| Cc1ccc(CNC(=N)NC(=O)c2nc(Cl)c(NCc3ccc(Cl)cc3)nc2N)c(C)c1 | 100 | 100 | 28 |
| Cc1ccc(C(=O)Nc2ccc(F)c(F)c2F)cc1S(=O)(=O)N1CCCCC1 | 92 | 69 | 3 |
| O=C(Nc1ccc(F)c(C(F)(F)F)c1)NC1CCN(CCCCCNC(=O)C2CC2c2ccc(Cl)c(Cl)c2)CC1 (stereo not drawn) | 100 | 16 | 96 |
| CC(C)CNC(=O)c1cncc(-c2ccc(CN(C)C3CCN(C)CC3)cc2)c1.O=C(O)C(F)(F)F | 100 | 84 | 15 |
| Cc1cc(N[C@@H](CC(C)C)C(=O)Nc2ccccc2)nc(NCCc2ccccc2)n1.O=C(O)C(F)(F)F | 100 | 87 | 0 |
| CN(C)CCCN1CCN(C(=O)c2cccc(-c3noc(C(F)(F)F)n3)c2)CC1 | 92 | 60 | 0 |
| CCOC(=O)c1cc(C(=O)NCCCCN2CCC(c3ccc4c(c3OC)CCCC4)CC2)ccc1-c1ccc(C(F)(F)F)cc1 | 100 | 60 | 100 |
| Nc1ncc(-c2cn[nH]c2)cc1-c1nc2ccc(F)cc2[nH]1 | 100 | 53 | 38 |
| OC(CN1c2ccccc2Sc2ccccc21)CN(C1CCCCC1)C1CCCCC1 (stereo not drawn) | 99 | 96 | 46 |
| Cc1cc(N[C@@H](CC(C)C)C(=O)Nc2ccccc2)nc(NCc2ccccc2C)n1.O=C(O)C(F)(F)F | 100 | 81 | 21 |
| Cl.N=C(N)NN=Cc1ccc2c(ccc3ccccc32)c1 | 100 | 68 | 9 |
| Cc1cc(N(C)CCCN(C)C)nc(Nc2ccc(Br)cc2)n1 | 100 | 84 | 4 |
| Cc1cc(C)cc(OCC(O)CN(Cc2cc(Cl)cc(Cl)c2)C(=O)Nc2ccc(Cl)cc2)c1 (stereo not drawn) | 97 | 43 | 0 |
